From PubChem BioAssay AID1745848 (National Center for Advancing Translational Sciences (NCATS), 2022) come the findings set out here.

The whole screen tested about 2,100 compounds, of which about 940 (45%) were called active. Another 48% or so got no clear call; they are omitted. So high a share suggests a set chosen from earlier hits. This is one part of the list. Unmarked numbers belong to inactive results. Calls come from the whole dose curve; as a rule, active = well fitted inhibition curve with a large enough effect; inconclusive = small, poorly fitted or top-dose-only effect; inactive = no such curve, though single readings can be large or run the other way.
Potency is the fitted concentration of half-maximal effect.

The nature of the assay: Confirmatory qHTS for Inhibitors of ATXN expression.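 For activity change, negative = inhibition: 0% = DMSO vehicle wells and -100% = medium-only wells without cells.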 Note: nearly all actives have a fitted effect of over 65% in size. To be noted: ATXN2-luciferase reporter cells, luminescence, 24 h; series mostly up to 11.5 µM; activity change, negative = inhibition: at the top concentration. The essentials:
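Cells carrying ATXN2-luciferase reporter exposed 24 h at 37 C to compound. Viability then read by CellTiter-Fluor (25 uM GF-AFC, 30 min), followed by SteadyGlo luminescence; medium-only wells set 100% inhibition.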
On the technique in general: Quantitative high-throughput screening tests each substance at several concentrations.
Consider `COCc1ccc(CN2CCC(C(=O)Nc3cccc(-c4cccc(Cl)c4)c3)CC2)o1`, for which the Potency was 25.1 µM (active).

Take `Cc1ccc2[nH]c(=O)c(CN(CCCN(C)C)C(=O)Nc3cccc(Cl)c3)cc2c1`: the Potency is 22.4 µM (active).

On to `O=C(CSCc1ccc(Cl)cc1)Nc1cc([N+](=O)[O-])ccc1O`, for which the “activity change, negative = inhibition” value is -3.54%.

On to `Cc1ccc(/C=C2/SC(=S)N(CCCC(=O)Nc3cc([N+](=O)[O-])ccc3O)C2=O)cc1`, for which the Potency is 31.6 µM (active).

As for `O=C(CNC(=O)c1ccccc1F)N/N=C/c1cc(Br)ccc1OC(=O)/C=C/c1ccco1`, the Potency is 11.2 µM (active).

Consider `CCCCC(=O)NC(c1ccccc1)c1ccc2cccnc2c1O` (stereo not drawn), for which the Potency is 2.82 µM (active).

Consider `COc1ccc(/C=C/C(=O)c2ccc([N+](=O)[O-])o2)cc1OC`, for which the Potency was 7.94 µM (active).

In the case of `OC(CN1CCCCC1)Cn1c2ccc(Cl)cc2c2cc(Cl)ccc21` (stereo not drawn), the Potency is 3.16 µM (active).

On to `O=C(N/N=C\c1cc(Br)ccc1O)c1ccc(S(=O)(=O)N2CCCCC2)cc1`, for which the Potency is 0.794 µM (active).

Take `O=C(CSc1nnc(-c2ccc(Br)cc2)o1)Nc1cccc(C(=O)O)c1`: the Potency was 3.16 µM (active).

Take `CNC(=O)c1sc(N2N=C3/C(=C/c4ccccc4)CCCC3C2c2ccccc2)nc1C` (stereo not drawn): the Potency is 12.6 µM (active).

On to `CN(Cc1cnc2nc(N)nc(N)c2n1)c1ccc(C(=O)N[C@@H](CCC(=O)O)C(=O)O)cc1`, for which the Potency was 0.398 µM (active).

Turning to `C=CCn1c(CNc2ccc(C)cc2)nnc1SCC(=O)N/N=C/c1ccc(O)cc1O`, the Potency was 10 µM (active).

On to `O=C(NC(Nc1nc2ccc([N+](=O)[O-])cc2s1)(C(F)(F)F)C(F)(F)F)c1ccccc1`, for which the Potency is 0.355 µM (active).

For `O=c1c2c(-c3ccccc3)csc2nc2c3ccccc3c(NCCN3CCOCC3)nn12`, the Potency was 3.16 µM (active).

In the case of `CC1(C)COCN1S(=O)(=O)c1ccc(C(=O)Nc2nnc(-c3ccc(Cl)s3)o2)cc1`, the Potency is 1.12 µM (active).

Consider `CC(=O)NC(c1ccccc1)c1cc(Cl)c2cccnc2c1O` (stereo not drawn), for which the Potency is 2.82 µM (active).

Consider `COC(=O)c1ccccc1S(=O)(=O)NNC(=O)Nc1ccccc1`, for which the “activity change, negative = inhibition” value is -24.3%.

With `Cc1cc(C2=NNC(=NC3CC3)SC2)c(C)n1-c1ccccc1F`, the Potency was 0.126 µM (active).

With `O=C(NNC(=O)c1cnccn1)c1ccc(Cl)c(Cl)c1`, the Potency is 15.8 µM (active).

In the case of `Cc1ccc(-c2nc3ccc(Cl)cn3c2CC(C)(C)C)cc1`, the “activity change, negative = inhibition” value is -10.7%.

Consider `CCn1cc(C(=O)NCc2ccccc2)c(=O)c2cc(F)c(N3CCN(C(=O)c4ccco4)CC3)cc21`, for which the Potency is 28.2 µM (active).

Consider `COc1ccc(/C(C)=N/NC(=O)c2cccc(S(=O)(=O)N3CCCC3)c2)c(O)c1`, for which the Potency was 3.55 µM (active).

Take `COc1ccc(S(=O)(=O)N(C)C)cc1NC(=O)C1CCN(c2ncnc3sc(C)c(C)c23)CC1`: the Potency was 22.4 µM (active).

On to `O=C(O)CSc1cc(NS(=O)(=O)c2cccc([N+](=O)[O-])c2)c2ccccc2c1O`, for which the Potency was 3.16 µM (active).

In the case of `C/C(=N\NC(=O)c1cc(C2CC2)nc2ccccc12)c1ccc(O)cc1O`, the Potency was 3.55 µM (active).

`CCOc1cc(/C=C2\SC(=N)N(c3nccs3)C2=O)ccc1OCCN1CCOCC1`: the Potency was 14.1 µM (active).

Turning to `O=C(/C=C/c1ccccc1)NC(=S)NNC(=O)c1cnccn1`, the Potency is 7.94 µM (active).

In the case of `CCc1nc2ccccc2c(C(=O)OCC(=O)Nc2cccc(S(=O)(=O)NC3=NCCCCC3)c2)c1C`, the Potency was 17.8 µM (active).

For the compound `COc1nn(-c2ccccc2)c(=O)c(Cl)c1Cl`, the Potency was 1.41 µM (active).

Take `CCN(CC)c1ccc(/C=N/NC(=O)c2cccc(S(=O)(=O)N3CCOCC3)c2)c(O)c1`: the Potency was 0.891 µM (active).

As to `COc1ccc(/C=C2\SC(=S)N(CCCC(=O)Nc3ccccn3)C2=O)cc1OC`, the Potency is 14.1 µM (active).

With `CCOc1ccc(/C=N/NC(=O)C(O)c2ccccc2)c(O)c1` (stereo not drawn), the Potency was 3.16 µM (active).

As for `COC(=O)C(Cc1ccc(O)cc1)NC(=O)C(C)Oc1ccccc1` (stereo not drawn), the “activity change, negative = inhibition” value is -11.3% [at 57.5 µM].

`COC(=O)[C@H]1C[C@H](OC(=O)NC2CC2)[C@@]2(O)CN(S(=O)(=O)c3ccc(C)cc3)CC2[C@H]1C(=O)OC` (stereo partly drawn): the “activity change, negative = inhibition” value is 11.1%.

For the compound `CCc1sc(C(=O)Nc2nc(-c3ccccn3)cs2)cc1C`, the Potency was 8.91 µM (active).

On to `CCCC(=O)NC(c1ccc(Cl)cc1Cl)c1ccc2cccnc2c1O` (stereo not drawn), for which the Potency is 2.82 µM (active).

`COc1cccc(CN(C)C(=O)CNC(=O)c2ccc(-c3ccccc3)cc2)c1OC`: the Potency was 14.1 µM (active).

Take `Cc1ccc(-n2c(-c3ccccc3)c[n+]3c2CCc2ccccc2-3)c(C)c1`: the Potency was 0.794 µM (active).

With `CCC(=O)NC(c1ccc(Cl)cc1Cl)c1ccc2cccnc2c1O` (stereo not drawn), the Potency was 1.26 µM (active).

For `CC1(C(=O)N/N=C/c2ccc([N+](=O)[O-])o2)CC1(Br)Br` (stereo not drawn), the Potency is 22.4 µM (active).

For `CCN(CC)S(=O)(=O)c1cc(NC(=O)C2CCN(c3ncnc4sc(C)c(C)c34)CC2)ccc1Cl`, the Potency was 3.55 µM (active).

For the compound `CCCCOc1ccc(C(=O)NNC(=O)c2cnccn2)cc1OC`, the Potency is 17.8 µM (active).

For `CCc1ccc(N(CC)C(=O)c2ccc3c(Cl)c4c(nc3c2)CCC4)cc1`, the Potency was 3.55 µM (active).

In the case of `COc1ccc(/C=C2\SC(=S)N(CCCC(=O)NNC(=O)c3ccccc3O)C2=O)cc1`, the Potency was 3.98 µM (active).

Consider `COc1ccc(C(=O)Nn2c(SCC(=O)c3ccccc3)nc3ccccc3c2=O)cc1`, for which the Potency was 15.8 µM (active).

Consider `CCOC(=O)N1CCN(c2ncnc3c2[nH]c2ccc(F)cc23)CC1`, for which the Potency is 8.91 µM (active).

`Cc1ccc(C)c(S(=O)(=O)N2CCN(Cc3ccc(O)c4ncccc34)CC2)c1`: the Potency was 3.16 µM (active).

Turning to `Cc1cc(/C=N/n2cnnc2)c(C)n1-c1ccc(OCc2ccc(Cl)cc2Cl)cc1`, the Potency is 7.94 µM (active).

As to `Cc1ccc(C(C)C)c(OCc2ccc(C(=O)N/N=C/c3ccc(O)c(O)c3)cc2)c1`, the Potency was 2.51 µM (active).

Turning to `CN(C)S(=O)(=O)c1ccc(-c2csc(N/N=C/c3ccco3)n2)cc1`, the Potency was 2.82 µM (active).

`O=C(CCCN1C(=O)/C(=C/c2ccccc2Cl)SC1=S)NNC(=O)c1ccc(Cl)cc1Cl`: the Potency is 1.58 µM (active).

Take `Cc1cccc(OCCCC(=O)Nc2nccs2)c1`: the Potency is 3.16 µM (active).

`Cc1cc(N/N=C/c2ccc(O)cc2O)nc(-n2nc(C)cc2C)n1`: the Potency was 5.01 µM (active).

Take `O=C(Nc1nnc(-c2ccc(F)cc2)o1)c1cc(Cl)sc1Cl`: the Potency was 15.8 µM (active).

Take `CC(=O)Nc1cc(-c2ccc(C(=O)NC3CC3)cc2)cn2c(-c3cccc(C(C)=O)c3)cnc12`: the “activity change, negative = inhibition” value was -13.8% [at 57.5 µM].

For the compound `CC(=O)N1CCN(c2ccc(Oc3ccc([N+](=O)[O-])c(C(F)(F)F)c3)cc2)CC1`, the Potency was 11.2 µM (active).

As for `NC(N)=N/N=C/c1ccc2cccc(OCc3ccccc3)c2n1`, the Potency was 10 µM (active).

Consider `Cc1cccc(/C=C/C(=O)c2ccc([N+](=O)[O-])o2)c1`, for which the Potency was 3.16 µM (active).

Turning to `Cc1onc(-c2ccccc2)c1C(=O)Nc1ccc(S(=O)(=O)NC(C)(C)C)cc1`, the “activity change, negative = inhibition” value was -20.4% [at 57.5 µM].

In the case of `CN(C)CCNc1cccc2sc3ccc(O)cc3c(=O)c12`, the Potency is 28.2 µM (active).

For the compound `Cn1nnnc1Sc1ncnc2scc(-c3ccccc3Cl)c12`, the Potency is 3.16 µM (active).

As for `Cc1cc(NCc2ccccn2)n2nc(C)c(-c3ccc(Cl)cc3)c2n1`, the Potency is 15.8 µM (active).

Turning to `OC(c1ccccc1)(c1nc(/C=C/c2ccc(C(F)(F)F)cc2)cs1)C(F)(F)F` (stereo not drawn), the Potency is 35.5 µM (active).

With `COc1cc(C#Cc2c(-c3cncn3C)n(C)c3ccc(-c4cnc(OC)nc4)cc23)cc(OC)c1`, the Potency was 3.16 µM (active).

`Cc1cc(C)n(-c2ccc(C(=O)N3CCN(S(=O)(=O)c4cccc(Br)c4)CC3)cc2)n1`: the “activity change, negative = inhibition” value is -11.3%.

Consider `Cc1sc2ncnc(NCC(O)c3ccc([N+](=O)[O-])cc3)c2c1C` (stereo not drawn), for which the Potency is 3.16 µM (active).

As to `COc1cccc2c1C(CO)N1C(C#N)C3CC(C(=O)O)C(C1C2)N3C` (stereo not drawn), the Potency is 0.282 µM (active).

In the case of `Oc1c(C(Nc2cccc(C(F)(F)F)c2)c2ccncc2)ccc2cccnc12` (stereo not drawn), the Potency was 3.55 µM (active).

Consider `O=C(CCc1ccccc1)NC(c1cccs1)c1cc(Cl)c2cccnc2c1O` (stereo not drawn), for which the Potency is 2.24 µM (active).

In the case of `COc1ccccc1C(CCNCc1ccccc1)c1ccc(OC(C)C)cc1` (stereo not drawn), the Potency is 3.98 µM (active).

Take `CCSc1ccc(-c2cc(NC=O)c3ncc(-c4cccc(C(=O)NCCN(C)C)c4)n3c2)cc1`: the Potency was 3.16 µM (active).

As for `O=C(CCN1C(=O)C2CC=CCC2C1=O)Nc1nc(-c2ccc(F)c(F)c2)cs1` (stereo not drawn), the “activity change, negative = inhibition” value is -4.12% [at 57.5 µM].

Take `C=CCc1ccccc1OCC(=O)N/N=C/c1ccc(OC(C)=O)cc1OC(C)=O`: the Potency was 15.8 µM (active).

For the compound `CC1CCCCN1S(=O)(=O)c1ccc(C(=O)Nc2nnc(-c3ccccc3Cl)o2)cc1` (stereo not drawn), the Potency was 2.51 µM (active).

As to `CC(=O)c1cccc(NC(=O)C2Cc3c(-c4cccc(C(C)=O)c4)ccnc3O2)c1` (stereo not drawn), the “activity change, negative = inhibition” value was -14.3%.

Turning to `Cc1cc2nc(-c3nnnn3Cc3ccccc3)c(=O)[nH]c2cc1C`, the “activity change, negative = inhibition” value is -0.827%.

In the case of `Cc1ccc2nc(-c3ccccn3)c(NC3CCCC3)n2c1`, the “activity change, negative = inhibition” value is -29.6%.

`Cc1cc2oc3ccc(NCCC4CCCN4C)cc3c(=O)c2cc1C` (stereo not drawn): the Potency was 31.6 µM (active).

As to `COc1ccc(CNC(=O)Nc2nc(C(N)Cc3ccc(Cl)cc3)cs2)cc1` (stereo not drawn), the Potency was 28.2 µM (active).

On to `COc1ccc(NS(=O)(=O)c2ccc(C(=O)Nc3c(C)n(C)n(-c4ccccc4)c3=O)cc2)cc1`, for which the “activity change, negative = inhibition” value was -4.47%.

As for `Cc1cc(NC(=O)CSc2nc3c(sc4ccccc43)c(=O)n2CCCN2CCOCC2)n[nH]1`, the Potency was 1.58 µM (active).

Consider `CC(C)(C)NCC(=Cc1ccccc1)C(=O)c1ccccc1`, for which the Potency was 1.41 µM (active).

Turning to `Nc1ccc(Oc2ccccc2-c2ccccc2)cc1`, the Potency was 2 µM (active).

In the case of `CC(=O)Nc1cccc(-c2ccnc3c2CC(C)(C(=O)Nc2cccc(Oc4ccccc4)c2)O3)c1` (stereo not drawn), the Potency is 25.1 µM (active).

For `CCOc1cc(C=C(C(=O)OC)C(=O)OC)ccc1OCc1ccc([N+](=O)[O-])cc1`, the Potency was 25.1 µM (active).

With `Oc1ccc(Cc2ccccc2)c2cccnc12`, the Potency is 10 µM (active).

For the compound `O=C(Nc1ccc(N2CCOCC2)c(Cl)c1)c1c(F)c(F)c(F)c(F)c1F`, the Potency was 1.26 µM (active).
